For assay [1], the system named is Wnt5a (protein binding on small-molecule microarray). Kind of assay: small molecules binding Wnt5a protein – biophysical, small-molecule microarray, 635/667 nm fluorescence, primary screen (AID 1142).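 Also: fluorescence read at 667 nm with signal to noise per printed feature.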 The conditions noted are these: 635 nm fluorescence, higher = more signal.
Assay [2] can be described thus: ATP-based viability of Huh7 replicon cells – cell-based, CellTiter-Glo luminescence, basal, 48 h, cytotoxicity control for HCV replication inhibitor project, primary screen (AID 1143).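 Also: Huh7 hepatoma cells carrying a hepatitis C replication reporter with no stimulus; test concentration not given here.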 The conditions noted are these: higher = more signal, called active from +8 up or from −8 down. Background: A replicon is a self-replicating genome or part of one, used to study replication in cells.

Assay [3] can be described thus: Pseudomonas biofilm growth suppression – PAO1 strain, BacTiter-Glo luminescence, LB-PBS, primary screen (AID 1144). The conditions noted are these: P. aeruginosa PAO1 biofilm, 12 h, higher = more signal.
Assay [4] in a line: basal CRE-LacZ reporter activity in PC12 – cell-based, unstimulated, primary screen (AID 1145). The conditions noted are these: no forskolin, luminescence, 4.5 h, higher = more signal, called active from +8 up or from −8 down.
Assay [5] in a line: forskolin-driven CRE-LacZ activity in PC12 – cell-based, CRE-LacZ reporter, forskolin-stimulated, primary screen (AID 1146).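 Also: PC12 cells with 6xCRE LacZ reporter stimulated by forskolin 10 µM; beta-galactosidase reporter signal reflecting CREB driven transcription.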 The conditions noted are these: luminescence, 4.5 h, higher = more signal, called active from +8 up or from −8 down.
Assay [6] addresses Streptavidin (Streptomyces avidinii) (UniProt P22629). The assay is described as follows: compounds binding control protein streptavidin – biophysical, small-molecule microarray, 635/667 nm fluorescence, artefact control for SMM compound annotation, primary screen (AID 1147).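 Also: signal reflects streptavidin binding to arrayed compounds as a control protein.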 As to conditions: higher = more signal.
The nature of assay [7]: probe aInhba binding on compound microarray – biochemical, small-molecule microarray, 635/667 nm fluorescence, primary screen (AID 1148).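 Also: score merges 667nm spot fluorescence with signal-to-noise for antibody binding to printed compounds.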 As to conditions: higher = more signal.
Assay [8] deals with Torsin-1A (Homo sapiens) (UniProt O14656). Kind of assay: TOR1A wild-type binding on microarray – cell lysate, small-molecule microarray, lysate, 635/667 nm, primary screen (AID 1149). The conditions noted are these: COS7 hTOR1A-WT lysate, 635 nm fluorescence, higher = more signal.
Assay [9] shares this target. The assay is described as follows: torsin A mutant lysate binding on microarrays – cell lysate, small-molecule microarray, COS7 lysate, 635/667 nm fluorescence, primary screen (AID 1150).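 Also: score pools 667 nm emission and signal to noise measuring lysate protein binding.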 The conditions noted are these: COS7 hTOR1A mutant lysate, 635 nm fluorescence, higher = more signal.
In assay [10] the test system is Sonic hedgehog protein (Shh). The assay is described as follows: Sonic hedgehog microarray binding compounds – biochemical, small-molecule microarray, 635/667 nm fluorescence, primary screen (AID 1151).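 Also: Shh protein binding to compounds spotted on small-molecule microarray slides; score combines spot fluorescence intensity with signal-to-noise across triplicate slides.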 As to conditions: 635 nm fluorescence, higher = more signal.
Assay [11] in a line: optical density shifts of acrAB sulA E. coli – strain DRC41, OD650, 48 h, E. coli filamentation inducer project, primary screen (AID 1152).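 Also: E. coli MC1000 strain DRC41 lacking acrAB efflux pump and sulA.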 As to conditions: higher = more signal, called active from +8 up or from −8 down.
Assay [12] is described as follows: probe aLefty1 binding on compound microarray – biochemical, small-molecule microarray, 635/667 nm fluorescence, primary screen (AID 1153).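 Also: score merges spot fluorescence with signal-to-noise ratio from the scanned slide images.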 The conditions noted are these: higher = more signal.
The nature of assay [13]: plasmodial surface anion channel blockers, osmotic lysis – cell-based, P. falciparum Indochina, OD700, 1 h, primary screen (AID 1154). The conditions noted are these: P. falciparum Indochina infected RBC osmotic lysis, higher = more signal, called active from +8 up or from −8 down.
A short description of assay [14]: plasmodial surface anion channel blockers, osmotic lysis – cell-based, P. falciparum Indochina, OD700, 2 h, primary screen (AID 1155).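 Also: lysis reports solute entry through the parasite surface anion channel PSAC.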 The conditions noted are these: P. falciparum Indochina infected erythrocytes, higher = more signal, called active from +8 up or from −8 down.
Assay [15] is described as follows: changes in parasitized red cell lysis, either direction – P. falciparum Indochina, OD700, 3 h, PSAC antagonist project, primary screen (AID 1156). As to conditions: P. falciparum-infected erythrocytes, osmotic lysis, higher = more signal, called active from +8 up or from −8 down.
Assay [16] is described as follows: plasmodial surface anion channel blockers, osmotic lysis – cell-based, P. falciparum Indochina, OD700, 18 h, primary screen (AID 1157). As to conditions: P. falciparum Indochina infected erythrocytes, osmotic lysis OD700, 18 h; higher = more signal, called active from +8 up or from −8 down.
A short description of assay [17]: S6 kinase pathway phospho-S6 level changes – cell-based, A549, cytoblot, luminescence, serum-stimulated, primary screen (AID 1158).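 Also: serum-stimulated A549 lung adenocarcinoma cells; signal is phosphorylated S6 detected by cytoblot immunostaining with HRP secondary.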 As to conditions: 5 h, higher = more signal.
Assay [18] addresses NADPH oxidase 2 (Homo sapiens) (UniProt P04839). The assay is described as follows: compounds shifting NOX2 Amplex Red fluorescence – cell-based, HEK293-NOX2, PMA-stimulated, NOX inhibitor project, primary screen (AID 1159). Also: test concentration not given here. As to conditions: 45 min, higher = more signal, called active from +8 up or from −8 down.
For assay [19], the target named is NADPH oxidase 4 (Homo sapiens) (UniProt Q9NPH5). The assay is described as follows: compounds shifting NOX4 Amplex Red fluorescence – cell-based, HEK293-NOX4, tetracycline-induced, NOX inhibitor project, primary screen (AID 1160). As to conditions: HEK293-NOX4, Amplex Red H2O2 fluorescence, 45 min; higher = more signal, called active from +8 up or from −8 down.
In assay [20] the target is NADPH oxidase 5 (Homo sapiens) (UniProt Q96PH1). Kind of assay: compounds shifting NOX5 Amplex Red fluorescence – cell-based, HEK293-NOX5, NOX inhibitor project, primary screen (AID 1161). The conditions noted are these: HEK293-NOX5, ionomycin, 45 min, higher = more signal.

The source made the active and inactive calls. Unless noted, no rule for the calls is given here.

Sequence of Torsin-1A (Homo sapiens) (O14656 whole entry, looked up): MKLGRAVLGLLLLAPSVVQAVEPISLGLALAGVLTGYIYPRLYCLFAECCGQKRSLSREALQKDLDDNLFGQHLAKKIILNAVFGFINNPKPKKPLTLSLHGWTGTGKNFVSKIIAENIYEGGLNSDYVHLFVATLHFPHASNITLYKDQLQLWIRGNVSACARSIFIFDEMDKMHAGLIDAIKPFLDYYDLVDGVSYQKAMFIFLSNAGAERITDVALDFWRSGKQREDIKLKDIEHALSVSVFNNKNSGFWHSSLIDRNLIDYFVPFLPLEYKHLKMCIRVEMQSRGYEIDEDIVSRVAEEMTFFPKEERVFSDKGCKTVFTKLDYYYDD
Sequence of NADPH oxidase 2 (Homo sapiens) (P04839 whole entry, looked up): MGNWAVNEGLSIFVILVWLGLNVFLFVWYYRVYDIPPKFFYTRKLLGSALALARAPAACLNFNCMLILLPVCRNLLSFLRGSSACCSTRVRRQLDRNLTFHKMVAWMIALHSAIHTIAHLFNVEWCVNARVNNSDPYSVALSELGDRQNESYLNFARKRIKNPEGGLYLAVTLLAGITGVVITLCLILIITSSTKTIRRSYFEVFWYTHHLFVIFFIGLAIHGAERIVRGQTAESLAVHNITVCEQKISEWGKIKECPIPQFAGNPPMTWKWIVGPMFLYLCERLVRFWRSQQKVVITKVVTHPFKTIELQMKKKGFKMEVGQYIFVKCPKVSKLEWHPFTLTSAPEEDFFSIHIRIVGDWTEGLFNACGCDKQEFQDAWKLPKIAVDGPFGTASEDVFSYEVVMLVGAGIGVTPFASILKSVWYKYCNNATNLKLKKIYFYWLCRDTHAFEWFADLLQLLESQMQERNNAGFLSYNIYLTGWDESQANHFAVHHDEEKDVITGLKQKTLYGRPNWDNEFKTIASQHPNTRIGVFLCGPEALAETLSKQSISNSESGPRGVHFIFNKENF
Sequence of Streptavidin (Streptomyces avidinii) (P22629 whole entry, looked up): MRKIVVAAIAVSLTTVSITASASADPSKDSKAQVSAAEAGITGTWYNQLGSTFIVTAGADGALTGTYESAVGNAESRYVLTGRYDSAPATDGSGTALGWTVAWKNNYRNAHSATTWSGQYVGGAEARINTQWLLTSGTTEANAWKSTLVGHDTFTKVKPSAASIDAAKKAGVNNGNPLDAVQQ
Sequence of NADPH oxidase 4 (Homo sapiens) (Q9NPH5 whole entry, looked up): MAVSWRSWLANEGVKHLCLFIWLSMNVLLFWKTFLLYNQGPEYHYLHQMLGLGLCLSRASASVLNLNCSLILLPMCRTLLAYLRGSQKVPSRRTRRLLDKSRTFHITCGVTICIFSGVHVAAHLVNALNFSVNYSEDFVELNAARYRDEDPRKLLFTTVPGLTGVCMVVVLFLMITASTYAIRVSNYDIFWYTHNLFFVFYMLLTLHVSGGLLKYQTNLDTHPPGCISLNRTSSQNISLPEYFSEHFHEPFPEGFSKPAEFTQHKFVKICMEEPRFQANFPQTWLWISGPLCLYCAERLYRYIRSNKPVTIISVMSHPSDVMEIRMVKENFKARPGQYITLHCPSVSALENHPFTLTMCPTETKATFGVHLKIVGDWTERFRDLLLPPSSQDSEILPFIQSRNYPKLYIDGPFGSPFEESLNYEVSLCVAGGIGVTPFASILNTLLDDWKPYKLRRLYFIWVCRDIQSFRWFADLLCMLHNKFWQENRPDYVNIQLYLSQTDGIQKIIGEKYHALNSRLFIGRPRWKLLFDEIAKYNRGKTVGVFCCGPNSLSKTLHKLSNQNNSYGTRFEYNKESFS
Sequence of NADPH oxidase 5 (Homo sapiens) (Q96PH1 whole entry, looked up): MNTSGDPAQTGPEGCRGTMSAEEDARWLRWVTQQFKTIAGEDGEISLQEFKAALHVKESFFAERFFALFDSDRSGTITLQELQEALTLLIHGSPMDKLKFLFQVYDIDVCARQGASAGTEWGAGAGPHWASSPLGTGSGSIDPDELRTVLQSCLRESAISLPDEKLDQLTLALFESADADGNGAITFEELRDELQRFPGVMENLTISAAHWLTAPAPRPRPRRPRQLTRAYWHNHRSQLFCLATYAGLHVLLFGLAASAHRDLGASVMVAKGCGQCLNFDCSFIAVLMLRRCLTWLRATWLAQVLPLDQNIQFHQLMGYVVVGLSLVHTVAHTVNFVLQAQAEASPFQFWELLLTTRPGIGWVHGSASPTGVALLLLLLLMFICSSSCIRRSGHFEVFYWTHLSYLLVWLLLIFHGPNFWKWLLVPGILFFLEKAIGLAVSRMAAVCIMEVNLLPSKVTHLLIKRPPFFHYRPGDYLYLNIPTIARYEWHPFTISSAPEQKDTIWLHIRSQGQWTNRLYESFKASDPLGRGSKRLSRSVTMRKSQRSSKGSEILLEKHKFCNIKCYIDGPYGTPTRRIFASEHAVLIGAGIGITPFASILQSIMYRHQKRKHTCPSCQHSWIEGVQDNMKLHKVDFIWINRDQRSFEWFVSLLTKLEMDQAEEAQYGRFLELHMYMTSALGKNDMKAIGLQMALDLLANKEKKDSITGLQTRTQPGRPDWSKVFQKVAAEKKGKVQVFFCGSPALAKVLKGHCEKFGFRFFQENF

With `CCOC(=O)[C@H](Cc1ccccc1)NC(=O)CCC1CC(OC(=O)NCc2ccc3c(c2)OCO3)CC2(CCCC(COC(=O)NCCOc3ccccc3)O2)O1` (stereo not given in full), the composite z-score is 0.0544 in assay [1]; 0.411 in assay [6]; -0.177 in assay [7]; 0.662 in the assay with Torsin-1A (Homo sapiens) [8]; 0.184 with Torsin-1A (Homo sapiens) [9]; 1.6 in [10]. For the same compound, in [12], the composite z-score was -0.239. In addition, the z-score in assay [2] was -0.464 (inactive); in assay [3], -1.09 (inactive); in assay [4] it was -0.793 (inactive); in assay [5] it was -0.361 (inactive); in assay [11] it was 0.0897 (inactive); in assay [13], -1.84 (inactive). In addition, the z-score in assay [14] was 0.179 (inactive); in assay [15] it was -0.0818 (inactive); in [16], 0.0514 (inactive); in assay [17], -0.138; in assay [18] it was 0.339 (inactive); in assay [19] it was 0.519 (inactive). For the same compound, the z-score in [20] came out at 0.653.
With `COC(=O)[C@H](Cc1ccccc1)NC(=O)[C@@H](C)CO`, the composite z-score stood at 0.276 in [1]; 0.311 in assay [6]; 0.284 in [7]; 0.0847 with Torsin-1A (Homo sapiens) [8]; 0.0866 with Torsin-1A (Homo sapiens) [9]; 0.643 in assay [10]. Also, the composite z-score in [12] was determined as 0.174. The z-score in assay [2] is -2.36 (inactive); in assay [3], -1.61 (inactive); in [4], -0.0684 (inactive); in [5] it was 0.563 (inactive); in [11], -0.388 (inactive); in [13] it was 0.0772 (inactive). Moreover, the z-score in assay [14] was -0.824 (inactive); in assay [15], 0.811 (inactive); in assay [16] it was -1.87 (inactive); in [17], 1.92; in [18] it was 0.966 (inactive); in assay [19] it was 0.185 (inactive). Besides, in assay [20], the z-score is -2.94.
With `CCc1cc2c(nc1CC)CCN(CCC(C)=NO[C@@H]1O[C@H](COC(C)=O)[C@@H](OC(C)=O)[C@H](OC(C)=O)[C@H]1OC(C)=O)C2`, the composite z-score in [1] was 0.503; in assay [6], 0.963; in assay [7], -0.089; in the assay with Torsin-1A (Homo sapiens) [8], 0.439; with Torsin-1A (Homo sapiens) [9], 0.495; in assay [10], 1.88. Besides, in [12], the composite z-score is -0.0929. Further, the z-score in [2] is -1.9 (inactive); in assay [3], -1.19 (inactive); in assay [4] it was 4.05 (inactive); in assay [5] it was -0.26 (inactive); in assay [11] it was -1.13 (inactive); in [13], -0.451 (inactive). Besides, the z-score is -1.01 (inactive) in [14]; 1.42 (inactive) in [15]; -1.67 (inactive) in assay [16]; 1.83 in assay [17]; 0.0419 (inactive) in assay [18]; 0.47 (inactive) in assay [19]. Further, the z-score in assay [20] amounted to 1.03.
For the compound `CCOC(=O)[C@H](Cc1ccccc1)NC(=O)CCC1CC(OC(=O)NCCc2ccc(F)cc2)CC2(CCCC(COC(=O)NCCOc3ccccc3)O2)O1` (stereo not given in full), the composite z-score is 0.424 in assay [1]; 0.751 in assay [6]; -0.0762 in [7]; 0.227 with Torsin-1A (Homo sapiens) [8]; 1.11 in the assay with Torsin-1A (Homo sapiens) [9]; 1.23 in [10]. This compound also came in with a composite z-score in assay [12] of 0.0594. In addition, the z-score in [2] is -0.715 (inactive); in assay [3], -0.661 (inactive); in assay [4], -0.253 (inactive); in assay [5] it was 0.327 (inactive); in assay [11] it was -0.558 (inactive); in assay [13], -1.41 (inactive). Further, the z-score in assay [14] is 0.363 (inactive); in [15], -0.619 (inactive); in [16] it was 0.272 (inactive); in assay [17], -0.345; in assay [18], 1.26 (inactive); in [19], 0.767 (inactive). Also, the z-score in assay [20] turned out to be 0.471.
As for `CO[C@@H]1COC(=O)[C@H](COCc2ccccc2)NC(=O)CC=C[C@@H](C)[C@H](OC)COC(=O)[C@@H](C)NC(=O)CC=C[C@H]1C`, the composite z-score in assay [1] is -0.128; in [6], -0.801; in assay [7], -0.179; with Torsin-1A (Homo sapiens) [8], 1.53; in the assay with Torsin-1A (Homo sapiens) [9] it was 0.544; in assay [10], 1.92. In [12], this compound came in with a composite z-score of -0.193. For the same compound, the z-score in [2] is -0.0313 (inactive); in assay [3] it was 0.104 (inactive); in [4], 0.337 (inactive); in assay [5] it was -0.803 (inactive); in assay [11] it was 0.52 (inactive); in assay [13] it was -0.302 (inactive). The z-score in assay [14] was -0.0696 (inactive); in [15], 0.386 (inactive); in assay [16], 0.131 (inactive); in [17], 0.166; in assay [18] it was -0.74 (inactive); in [19], 0.773 (inactive). In addition, the z-score in assay [20] worked out at 0.436.

Values taken from PubChem BioAssay.
